# Assay results reported in PMC11062922 (Nature Chemical Biology, 2023).
# Where two headings read alike, the source gives them in different places.
# Columns and labels:
# Set-up in all cases: species or system human, MV4-11 + K-562 + COLO205 + SK-N-BE2 + OVCAR-8
# ACVR1B = conditions: read-out: apparent Kd, n = 1
# ADCK3 = conditions: read-out: apparent Kd; compound concentrations:100 nM and 1000 nM (sheet 'Samples'); n = 1
# DDR1 = conditions: read-out: apparent Kd, n = 1
# MAPKAPK2 = conditions: read-out: apparent Kd, n = 1
# PKN3 = conditions: read-out: apparent Kd, n = 1
# RIPK2 = conditions: read-out: apparent Kd, n = 1
# SPR = conditions: read-out: apparent Kd; compound concentrations:100 nM and 1000 nM (sheet 'Samples'); n = 1
# TESK2 = conditions: read-out: apparent Kd; compound concentrations:100 nM and 1000 nM (sheet 'Samples'); n = 1
# TGFBR2 = conditions: read-out: apparent Kd, n = 1
# TTK = conditions: read-out: apparent Kd; compound concentrations:100 nM and 1000 nM (sheet 'Samples'); n = 1
# CAMK4 = conditions: read-out: apparent Kd; compound concentrations: 100 nM and 1000 nM (sheet 'Samples'), CATDS: 0.20736458349595299; n = 1
# COX5A = conditions: read-out: apparent Kd; compound concentrations: 100 nM and 1000 nM (sheet 'Samples'), CATDS: 0.27607589651393999; n = 1
# CIT = conditions: read-out: apparent Kd; compound concentrations: 100 nM and 1000 nM (sheet 'Samples'), CATDS: 6.8145894715466407E-2; n = 1
# CSNK1A1 = conditions: read-out: apparent Kd, n = 1
# CSNK1D = conditions: read-out: apparent Kd, n = 1
# CSNK1E = conditions: read-out: apparent Kd, n = 1
# DJA1 = system: T1, DJA1; conditions: read-out: apparent Kd; compound concentrations: 100 nM and 1000 nM (sheet 'Samples'), CATDS: 6.7999729986940594E-2; n = 1
# T1 construct: gene DNAJA1
# GAK = conditions: read-out: apparent Kd, n = 1
# MAPK10 = conditions: read-out: apparent Kd; compound concentrations: 100 nM and 1000 nM (sheet 'Samples'), CATDS: 7.0993589128773599E-2; n = 1
# MAPK14 = conditions: read-out: apparent Kd, compound concentrations: 100 nM and 1000 nM (sheet 'Samples'), n = 1
# MAPK9 = conditions: read-out: apparent Kd; compound concentrations: 100 nM and 1000 nM (sheet 'Samples'), CATDS: 6.4345745846517005E-2; n = 1
# PRKCQ = conditions: read-out: apparent Kd; compound concentrations: 100 nM and 1000 nM (sheet 'Samples'), CATDS: 6.9749841239759497E-2; n = 1
# ACVR2B = conditions: read-out: apparent Kd; compound concentrations:100 nM and 1000 nM (sheet 'Samples'); n = 1
# TAOK1 = conditions: read-out: apparent Kd; compound concentrations:100 nM and 1000 nM (sheet 'Samples'); n = 1
# TGFBR1 = conditions: read-out: apparent Kd, n = 1
# BRAF = conditions: read-out: apparent Kd; compound concentrations: 100 nM and 1000 nM (sheet 'Samples'), CATDS: 0.43506507859715299; n = 1
# CDC42BPG = conditions: read-out: apparent Kd, n = 1
# ADRBK1 = conditions: read-out: apparent Kd; compound concentrations:100 nM and 1000 nM (sheet 'Samples'); n = 1
# AKT1 = conditions: read-out: apparent Kd; compound concentrations:100 nM and 1000 nM (sheet 'Samples'); n = 1
# AKT2 = conditions: read-out: apparent Kd; compound concentrations:100 nM and 1000 nM (sheet 'Samples'); n = 1
# CDK6 = conditions: read-out: apparent Kd; compound concentrations:100 nM and 1000 nM (sheet 'Samples'); n = 1
# MAP2K1 = conditions: read-out: apparent Kd; compound concentrations:100 nM and 1000 nM (sheet 'Samples'); n = 1
# MAP2K2 = conditions: read-out: apparent Kd; compound concentrations:100 nM and 1000 nM (sheet 'Samples'); n = 1
# NQO1 = conditions: read-out: apparent Kd, n = 1
# PYGL = conditions: read-out: apparent Kd; compound concentrations:100 nM and 1000 nM (sheet 'Samples'); n = 1
# RIOK2 = conditions: read-out: apparent Kd; compound concentrations:100 nM and 1000 nM (sheet 'Samples'); n = 1
# TP53RK = conditions: read-out: apparent Kd; compound concentrations:100 nM and 1000 nM (sheet 'Samples'); n = 1
# PRKD2 = conditions: read-out: apparent Kd, n = 1
# TNIK = conditions: read-out: apparent Kd; compound concentrations:100 nM and 1000 nM (sheet 'Samples'); n = 1
# PRKD3 = conditions: read-out: apparent Kd; compound concentrations: 100 nM and 1000 nM (sheet 'Samples'), CATDS: 9.3266966311560201E-2; n = 1
# ACVR1 = conditions: read-out: apparent Kd; compound concentrations:100 nM and 1000 nM (sheet 'Samples'); n = 1
# BCR = conditions: read-out: apparent Kd; compound concentrations:100 nM and 1000 nM (sheet 'Samples'); n = 1
# BMPR1A = conditions: read-out: apparent Kd; compound concentrations:100 nM and 1000 nM (sheet 'Samples'); n = 1
# CSNK2A1;CSNK2A3 = conditions: read-out: apparent Kd; compound concentrations:100 nM and 1000 nM (sheet 'Samples'); n = 1
# CSNK2A2 = conditions: read-out: apparent Kd; compound concentrations:100 nM and 1000 nM (sheet 'Samples'); n = 1
# GSK3A = conditions: read-out: apparent Kd; compound concentrations:100 nM and 1000 nM (sheet 'Samples'); n = 1
# GSK3B = conditions: read-out: apparent Kd; compound concentrations:100 nM and 1000 nM (sheet 'Samples'); n = 1
# JAK2 = conditions: read-out: apparent Kd; compound concentrations:100 nM and 1000 nM (sheet 'Samples'); n = 1
# [1] = compound concentrations:100 nM and 1000 nM (sheet 'Samples')
smiles,measurement,setting,value
Cl.Cl.Oc1cc(-c2nc(-c3ccccc3)[nH]c2-c2ccncc2)ccc1Cl.Oc1cc(-c2nc(-c3ccccc3)[nH]c2-c2ccncc2)ccc1Cl [SB-386023-B],potency estimated from few doses,ACVR1B; [1],968 nM
same,potency estimated from few doses,ADCK3,373 nM
same,potency estimated from few doses,DDR1; [1],1840 nM
same,potency estimated from few doses,MAPKAPK2; [1],1700 nM
same,potency estimated from few doses,PKN3; [1],1020 nM
same,potency estimated from few doses,RIPK2; [1],192 nM
same,potency estimated from few doses,SPR,422 nM
same,potency estimated from few doses,TESK2,1470 nM
same,potency estimated from few doses,TGFBR2; [1],2050 nM
same,potency estimated from few doses,TTK,1600 nM
COc1ccc2cc(-c3c(-c4ccncc4)nc(-c4ccc(S(C)=O)cc4)n3C)ccc2c1 (centres unmarked) [SB-437013],potency estimated from few doses,"ACVR1B; compound concentrations: 100 nM and 1000 nM (sheet 'Samples'), CATDS: 0.34398750715430798",810 nM
same,potency estimated from few doses,CAMK4,2240 nM
same,potency estimated from few doses,COX5A,1190 nM
same,potency estimated from few doses,"DDR1; compound concentrations: 100 nM and 1000 nM (sheet 'Samples'), CATDS: 0.21513236479032799",2040 nM
Fc1ccc(-c2nn3ccccc3c2-c2ccncc2)cc1 [GW434756X],potency estimated from few doses,"ACVR1B; compound concentrations: 100 nM and 1000 nM (sheet 'Samples'), CATDS: 6.8235886805588605E-2",1230 nM
same,potency estimated from few doses,CIT,1230 nM
same,potency estimated from few doses,"CSNK1A1; compound concentrations: 100 nM and 1000 nM (sheet 'Samples'), CATDS: 7.0903830983545899E-2",1120 nM
same,potency estimated from few doses,"CSNK1D; compound concentrations: 100 nM and 1000 nM (sheet 'Samples'), CATDS: 0.180022890791455",233 nM
same,potency estimated from few doses,"CSNK1E; compound concentrations: 100 nM and 1000 nM (sheet 'Samples'), CATDS: 9.3100036539018993E-2",644 nM
same,potency estimated from few doses,DJA1,1240 nM
same,potency estimated from few doses,"GAK; compound concentrations: 100 nM and 1000 nM (sheet 'Samples'), CATDS: 6.3982915513231806E-2",1440 nM
same,potency estimated from few doses,MAPK10,1120 nM
same,potency estimated from few doses,MAPK14; CATDS: 8.8352679979738905E-2,709 nM
same,potency estimated from few doses,MAPK9,1420 nM
same,potency estimated from few doses,"MAPKAPK2; compound concentrations: 100 nM and 1000 nM (sheet 'Samples'), CATDS: 0.114976727477382",449 nM
same,potency estimated from few doses,"PKN3; compound concentrations: 100 nM and 1000 nM (sheet 'Samples'), CATDS: 6.6861054791119798E-2",1290 nM
same,potency estimated from few doses,PRKCQ,1160 nM
Nc1nc(-c2ccccn2)c(-c2ccnc3ccccc23)s1 [GW548057X],potency estimated from few doses,ACVR1B; [1],76.2 nM
same,potency estimated from few doses,ACVR2B,1790 nM
same,potency estimated from few doses,CSNK1A1; [1],893 nM
same,potency estimated from few doses,CSNK1D; [1],1800 nM
same,potency estimated from few doses,CSNK1E; [1],2100 nM
same,potency estimated from few doses,TAOK1,1700 nM
Nc1nccc(-c2c(-c3ccc(F)cc3)nn3cc(C(F)(F)F)ccc23)n1 [GW568326X],potency estimated from few doses,"ACVR1B; compound concentrations: 100 nM and 1000 nM (sheet 'Samples'), CATDS: 0.37925228743827699",526 nM
same,potency estimated from few doses,"CSNK1D; compound concentrations: 100 nM and 1000 nM (sheet 'Samples'), CATDS: 0.232202944333886",1310 nM
same,potency estimated from few doses,MAPK14; CATDS: 0.251383978494441,1100 nM
same,potency estimated from few doses,"TGFBR1; compound concentrations: 100 nM and 1000 nM (sheet 'Samples'), CATDS: 0.196901676551059",2000 nM
CN(C)CCOc1ccc(-c2cc(-c3ccc4c(c3)CCC4=NO)c(-c3ccncc3)o2)cc1.Cl [SB-682330-A],potency estimated from few doses,"ACVR1B; compound concentrations: 100 nM and 1000 nM (sheet 'Samples'), CATDS: 0.32185082744978499",1130 nM
same,potency estimated from few doses,BRAF,644 nM
same,potency estimated from few doses,"CDC42BPG; compound concentrations: 100 nM and 1000 nM (sheet 'Samples'), CATDS: 0.27820560825635698",1600 nM
COc1ccccc1-c1cc(/C=C2\C(=O)Nc3ncc(Br)cc32)cc(Br)c1O [GW442130X],potency estimated from few doses,ACVR1B; [1],646 nM
same,potency estimated from few doses,ADRBK1,1960 nM
same,potency estimated from few doses,AKT1,1540 nM
same,potency estimated from few doses,AKT2,1120 nM
same,potency estimated from few doses,CDC42BPG; [1],453 nM
same,potency estimated from few doses,CDK6,1940 nM
same,potency estimated from few doses,CSNK1A1; [1],1780 nM
same,potency estimated from few doses,MAP2K1,1650 nM
same,potency estimated from few doses,MAP2K2,1580 nM
same,potency estimated from few doses,NQO1; [1],1260 nM
same,potency estimated from few doses,PYGL,1840 nM
same,potency estimated from few doses,RIOK2,1450 nM
same,potency estimated from few doses,TGFBR1; [1],592 nM
same,potency estimated from few doses,TP53RK,1740 nM
c1ccc(-c2n[nH]cc2-c2ccnc3ccccc23)nc1 [GW271431X],potency estimated from few doses,ACVR1B; [1],18.8 nM
same,potency estimated from few doses,ACVR2B,555 nM
same,potency estimated from few doses,CSNK1A1; [1],628 nM
same,potency estimated from few doses,CSNK1D; [1],398 nM
same,potency estimated from few doses,CSNK1E; [1],712 nM
same,potency estimated from few doses,GAK; [1],465 nM
same,potency estimated from few doses,MAPKAPK2; [1],1680 nM
same,potency estimated from few doses,PRKD2; [1],1430 nM
same,potency estimated from few doses,TGFBR1; [1],9.71 nM
same,potency estimated from few doses,TGFBR2; [1],113 nM
same,potency estimated from few doses,TNIK,1380 nM
Nc1nc(-c2ccccn2)c(-c2ccc3ncccc3n2)s1 [GW693481X],potency estimated from few doses,"ACVR1B; compound concentrations: 100 nM and 1000 nM (sheet 'Samples'), CATDS: 0.44423819438106199",18.9 nM
same,potency estimated from few doses,"CSNK1D; compound concentrations: 100 nM and 1000 nM (sheet 'Samples'), CATDS: 0.10134290714946401",1410 nM
same,potency estimated from few doses,"NQO1; compound concentrations: 100 nM and 1000 nM (sheet 'Samples'), CATDS: 9.3669265888158104E-2",1850 nM
same,potency estimated from few doses,"PRKD2; compound concentrations: 100 nM and 1000 nM (sheet 'Samples'), CATDS: 9.0452620049035204E-2",2110 nM
same,potency estimated from few doses,PRKD3,1880 nM
same,potency estimated from few doses,"RIPK2; compound concentrations: 100 nM and 1000 nM (sheet 'Samples'), CATDS: 0.125372096454309",727 nM
same,potency estimated from few doses,"TGFBR1; compound concentrations: 100 nM and 1000 nM (sheet 'Samples'), CATDS: 0.486387422395817",16 nM
same,potency estimated from few doses,"TGFBR2; compound concentrations: 100 nM and 1000 nM (sheet 'Samples'), CATDS: 0.106428788110752",1200 nM
COc1cccc(-n2ncc3c(N/N=C/c4ccncc4)ncnc32)c1 [GW784752X],potency estimated from few doses,ACVR1B; [1],725 nM
same,potency estimated from few doses,ACVR1,119 nM
same,potency estimated from few doses,BCR,641 nM
same,potency estimated from few doses,BMPR1A,1130 nM
same,potency estimated from few doses,CSNK2A1;CSNK2A3,882 nM
same,potency estimated from few doses,CSNK2A2,252 nM
same,potency estimated from few doses,GSK3A,47.2 nM
same,potency estimated from few doses,GSK3B,75.6 nM
same,potency estimated from few doses,JAK2,603 nM
same,potency estimated from few doses,TGFBR1; [1],1520 nM
